Test results taken from PubChem BioAssay AID1578 (Sanford-Burnham Center for Chemical Genomics, 2009).
About 3,000 (1%) of roughly 290,000 compounds were called active. Rule as the data show it: active = inhibition mostly above about 36% (no sharp cut-off); inactive = mostly below about 34%. What follows is part of a selection rich in actives, with near analogues and random picks from the rest.

Assay: inhibition of NOD1-driven NF-kB reporter – cell-based, luminescence, uHTS, primary screen (AID 1578);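 also: HEK-293T reporter cells stimulated with the NOD1 agonist gamma-tri-DAP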
Details: NOD1-driven NF-kB luciferase reporter cells, at 4 µM, hits give high values

For COC(=O)c1cccc(N(C(=O)c2cnccn2)C(C(=O)NCc2ccccc2)c2ccco2)c1 (stereo not given), which inhibition is on record?
The inhibition was -29.2% (inactive).

Which inhibition does the source give for CCOC(=O)c1cnc2ccc(OC)cc2c1NCc1ccccc1 here?
The inhibition was 3.2% (inactive).

For O=C(COC(=O)c1cncc(Br)c1)NCCC1=CCCCC1, which inhibition is on record?
Its inhibition is -8.5% (inactive).

With NC(=O)c1cc2ccc(O)cc2oc1=Nc1ccccc1 as the compound, how does the inhibition read?
The inhibition was 92.8% (active).

For COc1cccc(/C=C2\Sc3ccc(C(=O)NCc4cccnc4)cc3N(C)C2=O)c1, which inhibition is on record?
The inhibition was 44.2% (inactive).

With CC(=O)N1CC(C)Sc2ccc(S(=O)(=O)N3CCCCC3)cc21 (stereo not given) as the compound, how does the inhibition read?
Its inhibition is 6.9% (inactive).

With CCCn1c(N)c(C(c2ccc(OC)cc2)N2CCN(c3ccccc3)CC2)c(=O)[nH]c1=O (stereo not given) as the compound, how does the inhibition read?
Its inhibition is 10% (inactive).

For COc1ccc(CCNC(=O)COC(=O)/C=C/c2ccc(OCC#N)c(OC)c2)cc1, which inhibition is on record?
Its inhibition is -30.9% (inactive).

For COc1cc(/C=C/c2ccc3c(Br)cc(Br)c(O)c3n2)ccc1O, which inhibition is on record?
The inhibition was 79.9% (active).

With C=CCc1cc(Cl)ccc1OCCNCCOC as the compound, how does the inhibition read?
The inhibition was 43.2% (active).

Which inhibition does the source give for Cc1c(N)cc[n+](CC(=O)c2ccccc2)c1C here?
Its inhibition is -3.9% (inactive).

Which inhibition does the source give for CCN1CCN(C(=O)Cn2nc(C)c3sc4ccccc4c3c2=O)CC1 here?
Its inhibition is -12.8% (inactive).

For Cc1ccc(Oc2ccc(C(=O)NCc3ccncc3)cc2)cc1, which inhibition is on record?
The inhibition was 38.4% (active).

With O=C(NCc1ccco1)Nc1ccc(OC(F)(F)F)cc1 as the compound, how does the inhibition read?
Its inhibition is -6.5% (inactive).

Which inhibition does the source give for Cc1nsc(Nc2ccccc2)c1C#N here?
The inhibition was 16.5% (inactive).

Which inhibition does the source give for C=C1C(=O)C=C[C@]2(C)C[C@@H]3OC(=O)[C@](C)(O)[C@H]3C[C@@H]12 here?
The inhibition was 33.2% (active).

For CNc1cc(C)nc(N2CCOCC2)n1, which inhibition is on record?
The inhibition was -5.2% (inactive).

Which inhibition does the source give for COc1cccc(CNC(=O)CCl)c1 here?
The inhibition was 73.9% (active).

For CCC(CC)c1nc(NCCC(=O)O)c2ccccc2n1, which inhibition is on record?
Its inhibition is -13.4% (inactive).

For Fc1cccc2sc(Nc3nnc(-c4ccco4)o3)nc12, which inhibition is on record?
The inhibition was 104% (active).

Which inhibition does the source give for CC(=O)NCC(=O)OC(C)C(=O)Nc1ccc(C(C)=O)cc1 (stereo not given) here?
Its inhibition is -17.4% (inactive).

Which inhibition does the source give for CN(C)C(=O)c1cc(F)ccc1Sc1cc(Cl)ccc1Cl here?
The inhibition was -6.9% (inactive).

For Cc1ccc2nc(NC(=O)c3ccccc3F)sc2c1, which inhibition is on record?
The inhibition was -69.7% (inactive).

With CCC(=O)N1CCN(c2nc(-c3ccc(Cl)cc3)cs2)CC1 as the compound, how does the inhibition read?
The inhibition was -12.7% (inactive).

For CCN(CC)C(=O)c1oc2ccc(S(=O)(=O)N3CCCCCC3)cc2c1C, which inhibition is on record?
The inhibition was 20.9% (inactive).

For Cc1ccc(NC(=O)CCc2nnc3ccc(N4CCC(C)CC4)nn23)nc1, which inhibition is on record?
The inhibition was -3.1% (inactive).

For Cc1nc(SCC(=O)N2CCCc3ccccc32)c2oc3ccccc3c2n1, which inhibition is on record?
Its inhibition is -0.3% (inactive).

With Cc1cnc(C(=O)Nc2ccc(N3CCOCC3)cc2)cn1 as the compound, how does the inhibition read?
The inhibition was -18.5% (inactive).

For Cc1cc(C(=O)CSc2nncn2C)c(C)n1-c1ccccc1, which inhibition is on record?
Its inhibition is -35.2% (inactive).

Which inhibition does the source give for Cc1cc(C(=O)COC(=O)c2ccc(Br)o2)c(C)n1Cc1ccco1 here?
The inhibition was -24.2% (inactive).

For COc1cc(OC)cc(-c2nnc(Nc3nc4c(F)cccc4s3)o2)c1, which inhibition is on record?
Its inhibition is 21% (inactive).

For CN(Cc1ccccc1)S(=O)(=O)c1ccc2c(c1)CCC(=O)N2, which inhibition is on record?
The inhibition was -21.5% (inactive).

Which inhibition does the source give for O=C(C1=NN[C@@H]2C(=O)N(c3cccc(F)c3)C(=O)[C@H]12)c1ccc2ccccc2n1 here?
The inhibition was -47% (inactive).

With COc1ccc(OC/C(O)=C(\C#N)c2nc3ccccc3[nH]2)cc1 as the compound, how does the inhibition read?
The inhibition was -23.4% (inactive).

Which inhibition does the source give for Cc1ccc(C(=O)Nc2cc3ccccc3oc2=O)cc1 here?
Its inhibition is 85.5% (active).

For O=C(Nc1ccccn1)N1CCOCC1, which inhibition is on record?
Its inhibition is -28.5% (inactive).

With COCCn1c(C)cc(C2=NNC(=Nc3ccc(OC)cc3)SC2)c1C as the compound, how does the inhibition read?
The inhibition was -3.2% (inactive).

Which inhibition does the source give for C=CCn1c(=O)c2c(nc3n2CCS3)n(C)c1=O here?
Its inhibition is 5.1% (inactive).

For CCC(NC(=O)c1ccccc1NC(=O)c1ccccc1)C(=O)NNC(=O)c1cccnc1 (stereo not given), which inhibition is on record?
The inhibition was -7.6% (inactive).

Which inhibition does the source give for COc1ccc(CNCCC(c2ccccc2)c2ccc(OC(C)C)cc2)cc1OC (stereo not given) here?
The inhibition was -3.1% (inactive).

With Cc1ccc(C(=O)Nc2ncn[nH]2)cc1 as the compound, how does the inhibition read?
Its inhibition is -32.8% (inactive).

Which inhibition does the source give for Cc1nnc(NC(=O)c2c(F)c(F)c(F)c(F)c2F)s1 here?
Its inhibition is -22.9% (inactive).

With COC(=O)C(CC(=O)O)NCc1ccco1 (stereo not given) as the compound, how does the inhibition read?
The inhibition was -10.9% (inactive).

For CCCc1cc(NCCCO)n2c(nc3ccccc32)c1C#N, which inhibition is on record?
The inhibition was -0.5% (inactive).

Which inhibition does the source give for COc1ccc(NC(C)=O)cc1S(=O)(=O)NC(Cc1ccccc1)C(=O)O (stereo not given) here?
The inhibition was -2.4% (inactive).

For CC(=O)Nc1ccc(C2=NN(c3ccccc3)C(c3cccs3)C2)cc1 (stereo not given), which inhibition is on record?
The inhibition was -0.7% (inactive).

With Cc1c(C(=O)NCCSCc2cccc(C(F)(F)F)c2)cnn1-c1ccc(F)cc1 as the compound, how does the inhibition read?
The inhibition was -3.5% (inactive).

Which inhibition does the source give for CCN1C=C(Cc2ccc(F)cc2)C2=C(C1)C(c1ccc(F)cc1)C(C#N)=C(N)O2 (stereo not given) here?
The inhibition was 21.1% (inactive).

With CCCCOc1ccccc1C(=O)N(Cc1ccco1)C1CCS(=O)(=O)C1 (stereo not given) as the compound, how does the inhibition read?
Its inhibition is 25.4% (inactive).

With Cc1cc(/C=C2\NC(=S)NC2=O)c(C)n1-c1cccnc1 as the compound, how does the inhibition read?
The inhibition was -14.7% (inactive).
